Results taken from PubChem BioAssay AID2279 (Southern Research Specialized Biocontainment Screening …, 2010).
Results with a measured potency or affinity are listed apart.

assay: HIV-1 Env-mediated cell fusion inhibitors, dose response, CCR5-tropic Env (AID 2279); conditions: CCR5-tropic HIV-1 Env, reporter read-out; series mostly up to 50 µM; inhibition: at the top concentration; call rule not given here

inhibition, inactive:
CC(C)CS(=O)(=O)C1=NSC2=NC(=O)/C(=C\c3ccc(OC(=O)c4ccco4)cc3)C(=N)N21 -4.18%, COc1cc(NS(=O)(=O)c2ccc(Nc3nc(-c4ccccc4)cs3)cc2)nc(OC)n1 11.2%, CC1=NN(c2ccc(C(=O)O)cc2)C(=O)/C1=C\c1ccc(OC(=O)c2cccs2)cc1 9.07%, O=C(O)c1[nH]c2ccccc2c1C(c1cccc(O)c1)c1c(C(=O)O)[nH]c2ccccc12 -15.4%, COc1cc(/C=N/NC(=O)C(Cc2c[nH]c3ccccc23)NC(=O)OCc2ccccc2)cc([N+](=O)[O-])c1O (centres undefined) 9.4%, O=C1NC(=O)/C(=C/c2ccc(-c3cc(C(=O)O)ccc3Cl)o2)S1 4.39%, O=C(NN1C(=O)/C(=C/c2ccc(O)cc2)SC1=S)c1ccccc1O 21%, COc1cccc(-c2coc3c(C)c4oc(=O)c(CCC(=O)O)c(C)c4cc23)c1 37.9%, O=S(=O)(Nc1nc(-c2sccc2Cl)cs1)c1cc(Cl)ccc1Cl -27.6% [at 25 µM], COc1ccc(O)c(C(=O)c2cc(SCC(=O)O)c3nc4sc5c(c4c(=O)n3c2)CCCC5)c1 36%, O=C(Nc1cc(C(=O)Nc2ccccc2C(=O)O)cc(C(=O)Nc2ccccc2C(=O)O)c1)c1ccccc1 15.2%, CCc1ccc(N=C2NC(=O)/C(=C/c3cc(Br)c(OCC(=O)O)c(OC)c3)S2)cc1 -9.37%, COc1ccc(-c2cc(-c3ccc(Cl)cc3)c(C#N)c(SCC(=O)O)n2)cc1 28.1%, O=C(NN1C(=O)/C(=C\c2ccc(O)c([N+](=O)[O-])c2)SC1=S)c1ccccc1Cl 2.89%, C=CC#CC[N+]1(CC#Cc2ccccc2)CCOCC1 -3.27%, O=C1NN(c2ccc(F)c(Cl)c2)C(=O)/C1=C\c1cccc(OC(=O)c2cccs2)c1 27.9%, N#Cc1c(-c2ccccc2)nc(SCC(=O)N2c3ccccc3Sc3ccccc32)[nH]c1=O -1.64%, O=C(CSc1nc2ccccc2c(=O)n1Cc1ccccc1)Nc1ccc(Br)cc1C(=O)O 7.04%, Cc1cccc(S(=O)(=O)Nc2nc3ccccc3nc2Nc2cccc(C(=O)O)c2)c1 20.8%, N=C1/C(=C/c2ccc(-c3cccc(C(=O)O)c3)o2)C(=O)N=C2SC=C(c3ccccc3)N12 30.6%, O=C(O)c1ccc(Cl)c(S(=O)(=O)Nc2ccccc2C(=O)Nc2ccc(Cl)cc2)c1 -12.6%, COc1cccc(C2C3=C(N=c4s/c(=C\c5ccc(OCC(=O)O)cc5)c(=O)n42)c2ccccc2CC3)c1 (centres undefined) 29.7%, O=C(CN1C(=O)S/C(=C\C=C\c2ccccc2)C1=O)Nc1ccccc1C(=O)O 0.8%, CC(/C=C1\SC(=S)N(c2ccc(C(=O)O)cc2)C1=O)=C\c1ccccc1 -3.04%, O=C(O)/C=C/C(=O)Nc1ccc(C2(c3ccc(NC(=O)/C=C/C(=O)O)cc3)c3ccccc3-c3ccccc32)cc1 4.84%, O=C(O)C1Nc2c(cccc2C(F)(F)F)C2C=CCC12 (centres undefined) 9.45%, COc1cc(/C=C2\C(=N)N3N=C(S(C)(=O)=O)SC3=NC2=O)ccc1OC(=O)c1cccs1 -6.46%, Cc1ccc(S(=O)(=O)Oc2ccc(/C=C3\C(=N)N4N=C(S(C)(=O)=O)SC4=NC3=O)cc2)cc1 -3.81%, COc1cc(NS(=O)(=O)c2ccc(NC(=S)NC(=O)c3sc4ccccc4c3Cl)cc2)nc(OC)n1 17.8%, COc1ccccc1OCCOc1ccc(/C=C2\C(=N)N3N=C(S(C)(=O)=O)SC3=NC2=O)cc1 8.49%, O=C(COc1ccc2ccccc2c1)Nc1cccc(C(=O)Nc2ccccc2C(=O)O)c1 1.46%, O=C(O)CSc1ncnc2c1sc1nc(-c3ccccc3)c3c(c12)CCC3 11.8%, CC(C)(C)c1ccc(S(=O)(=O)/N=C2\C=C(NS(=O)(=O)c3ccccc3)C(=O)c3ccccc32)cc1 13.5%, O=C(Nc1cccc(C(F)(F)F)c1)c1cccc(NS(=O)(=O)c2ccc(O)c(C(=O)O)c2)c1 -10.3%
